Several values for one entry are separate records, joined by “and”; a condition that tells them apart may be missing. Equal entries are not always repeated. A number with no mark means an inactive call. Records with an inconclusive call do not appear. Where a call stands in place of a potency, no number is given. Activity calls are given as the source filed them. Unless noted, the call rests on the fitted dose curve; in most records, active means well fitted curve in the direction sought with a large enough effect in the repeat runs; inconclusive means weak or mixed curves; inactive means no such curve, though single readings can be large; an effect the other way counts as inactive or inconclusive.
How the values were obtained:
[1] = target: Progesterone receptor (Homo sapiens) (UniProt P06401); assay: qHTS assay to identify small molecule antagonists of the progesterone receptor (PR) signaling pathway (AID 1346795; active means well fitted inhibition curve with a large enough effect in the signal ratio in the repeat runs, not every such curve was filed as active; the % refers to the signal ratio; further: potency means the concentration at half of the fitted maximal effect)
Method in brief: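 Antagonist mode with agonist R5020 at 1 nM final and 16 hr incubation at 37C. Reporter was beta-lactamase driven by UAS in HEK293T (PR-UAS-bla), 2% charcoal-stripped serum; signal from LiveBLAzer FRET substrate, 2 hr at room temperature.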

[2] = qHTS assay to identify small molecule antagonists of the TGF-beta/Smad signaling pathway - cell viability counter screen (AID 1346824); further: nearly all actives have a fitted effect of over 50% in size
Method in brief: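 SBE-bla HEK 293T cells, incubated overnight, then compound plus 0.25 ng/mL TGF-beta1 (stock added) for 5 hr at 37 C. Viability was read in the same wells by CellTiter-Glo luminescence after 30 min at room temperature.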

[3] = qHTS assay to identify small molecule agonists of the TGF-beta/Smad signaling pathway - cell viability counter screen (AID 1346829); further: top concentration of the series differs between compounds; nearly all actives have a fitted effect of over 45% in size
Method in brief: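 Same-well cytotoxicity: CellTiter-Glo added after the 2 hr room-temperature beta-lactamase substrate step, luminescence measured 30 min later; cells had 5 hr of compound at 37 C.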

[4] = qHTS assay to identify small molecule agonists of the TGF-beta/Smad signaling pathway (AID 1346859; active means well fitted activation curve with a large enough effect in the signal ratio in the repeat runs, not every such curve was filed as active; the % refers to the signal ratio; further: series mostly up to about 77 µM)
Method in brief: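 Fluorescence (ex 405 nm; em 460 and 530 nm) was read 2 h after LiveBLAzer FRET substrate at RT. The preceding compound treatment of overnight-plated SBE-bla HEK293T cells lasted 5 h at 37 C.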

[5] = target: Thyrotropin-releasing hormone receptor (Homo sapiens) (UniProt P34981); assay: qHTS assay to identify small molecule antagonists of the thyrotropin-releasing hormone receptor (TRHR) signaling pathway (AID 1346877; active means well fitted inhibition curve with a large enough effect in the repeat runs, not every such curve was filed as active; further: series mostly up to about 51 µM)
Method in brief: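 Cells (TRHR-HEK293) are plated and kept 18 h at 37 °C/5% CO2. A calcium-sensitive dye is added for 2 h, compound follows for 5 min at room temperature, and TRH is then given at 1 nM final.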

[6] = target: Thyrotropin-releasing hormone receptor (Homo sapiens) (UniProt P34981); assay: qHTS assay to identify small molecule agonists of the thyrotropin-releasing hormone receptor (TRHR) signaling pathway (AID 1346891; calls by dose curve; further: series mostly up to about 58 µM)
Method in brief: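 Agonist-mode intracellular calcium readout: kinetic fluorescence over 3 min at 1 s intervals after compound addition to TRHR-HEK293 cells (18 h seeded, 2 h dye-loaded at 37 C). Fifteen concentrations, triplicates.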

[7] = Human pregnane X receptor (PXR) small molecule agonists, qHTS cell viability counter screen (AID 1346977); further: nearly all actives have a fitted effect of over 50% in size; further: potency means the concentration at half of the fitted maximal effect
Method in brief: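 Same-well viability read: CellTiter-Fluor added after 23 hr compound exposure, fluorescence measured 1 hr later. Cells were PXR-Luc HepG2 seeded at 2,000/well in 5% charcoal-stripped FBS medium, rested 5 hr before dosing at 37 C.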

[8] = Caspase-3/7 induction in HepG2 cells by small molecules, qHTS assay (AID 1346978); further: nearly all actives have a fitted effect of over 15% in size; further: potency means the concentration at half of the fitted maximal effect
Method in brief: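 Wild-type HepG2 cells, 2,000/well, settled 5 hr at 37 C and 5% CO2, then compound-treated for 17 hr; caspase-3/7 activity read by luminescent Caspase-Glo 3/7 after 30 min at room temperature.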

[9] = Caspase-3/7 induction in CHO-K1 cells by small molecules, qHTS cell viability counter screen (AID 1346979); further: nearly all actives have a fitted effect of over 35% in size; further: potency means the concentration at half of the fitted maximal effect
Method in brief: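 Cytotoxicity counter screen: CellTiter-Fluor added to compound-treated wild-type CHO-K1 cells at 16 h (37C, 5% CO2), fluorescence measured 1 h later; same wells as caspase-3/7 measurement.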

[10] = target: Cytochrome P450 2D6 (Homo sapiens) (UniProt P10635); assay: Cytochrome P450 Family 2 Subfamily D Member 6 (CYP2D6) small molecule antagonists: luciferase reporter qHTS assay (AID 1671196); further: nearly all actives have a fitted effect of over 50% in size; further: potency means the concentration at half of the fitted maximal effect
Method in brief: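 P450-Glo format: CYP2D6 converts a proluciferin substrate to luciferin in an NADPH-driven reaction lasting 1 h at room temperature. Light output, proportional to CYP2D6 activity, reflects interference by test chemicals.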

[11] = target: Cytochrome P450 2C19 (Homo sapiens) (UniProt P33261); assay: Cytochrome P450 Family 2 Subfamily C Member 19 (CYP2C19) small molecule antagonists: luciferase reporter qHTS assay (AID 1671197); further: nearly all actives have a fitted effect of over 65% in size; further: potency means the concentration at half of the fitted maximal effect
Method in brief: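 Quantitative high-throughput screen of the Tox21 library using CYP2C19 with proluciferin substrate. Reaction: NADPH regeneration, 37C, 1 h, after 10 min compound preincubation at room temperature. Readout: luminescence.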

[12] = target: Cytochrome P450 2C9 (Homo sapiens) (UniProt P11712); assay: Cytochrome P450 Family 2 Subfamily C Member 9 (CYP2C9) small molecule antagonists: luciferase reporter qHTS assay (AID 1671198); further: nearly all actives have a fitted effect of over 50% in size; further: potency means the concentration at half of the fitted maximal effect
Method in brief: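 P450-Glo proluciferin substrate with CYP2C9 enzyme; 10 min RT preincubation, then NADPH regeneration 1 h at 37C; luciferin detection reagent 20 min RT, luminescence in relative luminescence units.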

[13] = qHTS assay to identify small molecule agonists of the progesterone receptor (PR) signaling pathway - cell viability counter screen (AID 1346799; calls by dose curve; further: nearly all actives have a fitted effect of over 45% in size; further: potency means the concentration at half of the fitted maximal effect)
Method in brief: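 Cytotoxicity measured by CellTiter-Glo luminescence (30 min, RT) in the same wells as the PR beta-lactamase agonist read. Those HEK293T cells had 16 h compound treatment at 37 C in 2% charcoal-stripped FBS medium.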

[14] = Caspase-3/7 induction in CHO-K1 cells by small molecules, qHTS assay (AID 1346980); further: nearly all actives have a fitted effect of over 15% in size
Method in brief: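 Wild-type CHO-K1 cells exposed to compounds for 17hr at 37 C, 5% CO2. Caspase-3/7 activity then measured by Caspase-Glo 3/7 luminescence after 30min at room temperature.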

[15] = target: Nuclear receptor subfamily 1 group I member 2 (Rattus norvegicus) (UniProt Q9R1A7); assay: Rat pregnane X receptor (rPXR) activation by small molecules, qHTS assay (AID 1346983); conditions: rPXR luciferase reporter cells, One-Glo luminescence, 24 h; max activation: hits give high values; further: nearly all actives have a fitted effect of over 20% in size; further: potency means the concentration at half of the fitted maximal effect
Method in brief: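 Cell-based rPXR activation assay: rPXR cells, 2,000 per well, rested 5hr at 37 C, then exposed to compounds in DMSO for 24 hr at 37 C. Luciferase activity read by One-Glo luminescence after 30 min at room temperature.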

[16] = qHTS assay to identify small molecule antagonists of the progesterone receptor (PR) signaling pathway - cell viability counter screen (AID 1346798); further: nearly all actives have a fitted effect of over 50% in size; further: potency means the concentration at half of the fitted maximal effect
Method in brief: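 Cytotoxicity read as CellTiter-Glo luminescence (30 min, room temperature) in the same wells as the beta-lactamase readout. HEK293T PR-UAS-bla cells in charcoal-stripped 2% FBS received compound and R5020, then 16 h at 37C, 5% CO2.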

[17] = Caspase-3/7 induction in HepG2 cells by small molecules, qHTS cell viability counter screen (AID 1346981); further: nearly all actives have a fitted effect of over 30% in size; further: potency means the concentration at half of the fitted maximal effect
Method in brief: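 Steps: seed 2,000 HepG2 cells per well; incubate 5 hr at 37 C; pin-add compounds in DMSO; incubate 16 hr; add CellTiter-Fluor; after 1 hr at 37 C and 5% CO2, read fluorescence.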

[18] = target: Nuclear receptor subfamily 1 group I member 2 (Homo sapiens) (UniProt O75469); assay: Human pregnane X receptor (PXR) small molecule agonists, qHTS assay (AID 1346982); further: nearly all actives have a fitted effect of over 35% in size; further: potency means the concentration at half of the fitted maximal effect
Method in brief: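 Agonist mode qHTS: PXR-Luc HepG2 cells plated 5 hr before DMSO-dissolved compounds were pinned in, cultured 24 hr at 37 C, 5% CO2; ONE-Glo luminescence readout.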

[19] = target: Nuclear receptor subfamily 1 group I member 2 (Homo sapiens) (UniProt O75469); assay: CYP3A4 induction through human pregnane X receptor (PXR) by small molecules, qHTS assay (AID 1346984); further: potency means the concentration at half of the fitted maximal effect; nearly all actives have a fitted effect of over 40% in size
Method in brief: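 Steps: seed DPX-2 cells, 5 hr at 37C; pin-transfer compounds; 24 hr at 37C; add Luciferin-IPA (3uM final), 3 hr at 37C; add One-Glo, 30 min RT; read luminescence.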

Chain of Progesterone receptor (Homo sapiens) (P06401 whole entry, looked up): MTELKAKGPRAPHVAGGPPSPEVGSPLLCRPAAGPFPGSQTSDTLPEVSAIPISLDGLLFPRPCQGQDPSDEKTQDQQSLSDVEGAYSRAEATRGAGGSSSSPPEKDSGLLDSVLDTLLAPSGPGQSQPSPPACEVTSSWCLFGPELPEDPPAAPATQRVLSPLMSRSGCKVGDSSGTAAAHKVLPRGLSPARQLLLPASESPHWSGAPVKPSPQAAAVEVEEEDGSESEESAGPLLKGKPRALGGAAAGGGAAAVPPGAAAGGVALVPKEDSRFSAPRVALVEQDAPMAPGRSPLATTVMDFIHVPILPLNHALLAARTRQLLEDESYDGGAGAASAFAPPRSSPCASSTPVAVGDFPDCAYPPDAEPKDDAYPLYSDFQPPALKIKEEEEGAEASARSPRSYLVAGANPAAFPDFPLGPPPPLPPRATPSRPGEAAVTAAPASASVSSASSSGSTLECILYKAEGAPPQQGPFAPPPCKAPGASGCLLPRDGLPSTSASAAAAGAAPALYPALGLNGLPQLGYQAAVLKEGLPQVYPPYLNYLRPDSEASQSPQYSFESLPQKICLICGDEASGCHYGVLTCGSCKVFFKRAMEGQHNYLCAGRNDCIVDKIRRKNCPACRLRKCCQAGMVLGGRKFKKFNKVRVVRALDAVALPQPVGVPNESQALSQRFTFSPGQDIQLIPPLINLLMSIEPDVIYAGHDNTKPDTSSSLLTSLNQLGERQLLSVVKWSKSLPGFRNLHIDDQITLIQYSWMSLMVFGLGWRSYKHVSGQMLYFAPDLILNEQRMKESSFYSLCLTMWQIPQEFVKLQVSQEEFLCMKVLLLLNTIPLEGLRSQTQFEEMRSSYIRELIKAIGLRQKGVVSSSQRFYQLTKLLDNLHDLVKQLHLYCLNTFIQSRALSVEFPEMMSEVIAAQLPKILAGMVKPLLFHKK
Chain of Nuclear receptor subfamily 1 group I member 2 (Rattus norvegicus) (Q9R1A7 whole entry, looked up): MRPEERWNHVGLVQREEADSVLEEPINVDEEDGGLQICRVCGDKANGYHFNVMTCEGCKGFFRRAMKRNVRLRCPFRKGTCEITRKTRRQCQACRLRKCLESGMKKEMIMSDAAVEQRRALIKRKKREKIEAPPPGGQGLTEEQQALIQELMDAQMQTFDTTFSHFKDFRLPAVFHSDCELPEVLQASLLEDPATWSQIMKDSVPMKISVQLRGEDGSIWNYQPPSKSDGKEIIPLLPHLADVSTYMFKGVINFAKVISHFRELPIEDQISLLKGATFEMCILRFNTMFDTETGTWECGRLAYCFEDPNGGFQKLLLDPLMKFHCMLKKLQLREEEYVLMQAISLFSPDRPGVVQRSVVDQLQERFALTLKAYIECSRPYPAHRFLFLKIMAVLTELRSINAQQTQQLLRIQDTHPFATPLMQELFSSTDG
Chain of Cytochrome P450 2D6 (Homo sapiens) (P10635 whole entry, looked up): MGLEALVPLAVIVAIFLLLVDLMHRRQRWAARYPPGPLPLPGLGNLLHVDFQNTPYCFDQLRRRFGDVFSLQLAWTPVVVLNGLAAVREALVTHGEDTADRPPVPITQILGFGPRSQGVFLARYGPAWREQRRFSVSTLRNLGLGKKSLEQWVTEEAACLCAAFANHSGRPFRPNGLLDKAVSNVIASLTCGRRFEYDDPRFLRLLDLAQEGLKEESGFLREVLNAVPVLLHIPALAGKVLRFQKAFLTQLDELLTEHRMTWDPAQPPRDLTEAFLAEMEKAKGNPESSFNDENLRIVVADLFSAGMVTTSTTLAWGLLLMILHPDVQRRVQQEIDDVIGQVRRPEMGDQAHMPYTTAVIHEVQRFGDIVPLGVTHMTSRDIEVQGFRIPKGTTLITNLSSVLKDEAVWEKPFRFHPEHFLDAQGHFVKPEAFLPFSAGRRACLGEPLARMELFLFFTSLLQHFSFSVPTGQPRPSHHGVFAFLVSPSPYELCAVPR
Chain of Cytochrome P450 2C9 (Homo sapiens) (P11712 whole entry, looked up): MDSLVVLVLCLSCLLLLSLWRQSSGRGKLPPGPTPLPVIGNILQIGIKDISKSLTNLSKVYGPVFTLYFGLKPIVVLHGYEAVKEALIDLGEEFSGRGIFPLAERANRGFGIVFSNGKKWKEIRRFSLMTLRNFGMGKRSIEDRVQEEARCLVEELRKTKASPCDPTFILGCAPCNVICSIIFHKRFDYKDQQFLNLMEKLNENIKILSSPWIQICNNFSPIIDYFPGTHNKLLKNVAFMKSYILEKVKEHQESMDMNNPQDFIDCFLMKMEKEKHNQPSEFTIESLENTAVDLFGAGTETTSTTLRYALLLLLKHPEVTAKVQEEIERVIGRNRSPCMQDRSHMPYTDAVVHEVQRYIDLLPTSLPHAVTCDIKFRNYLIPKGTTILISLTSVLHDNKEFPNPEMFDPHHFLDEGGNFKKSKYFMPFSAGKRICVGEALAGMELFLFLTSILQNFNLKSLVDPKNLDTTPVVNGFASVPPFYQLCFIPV
Chain of Thyrotropin-releasing hormone receptor (Homo sapiens) (P34981 whole entry, looked up): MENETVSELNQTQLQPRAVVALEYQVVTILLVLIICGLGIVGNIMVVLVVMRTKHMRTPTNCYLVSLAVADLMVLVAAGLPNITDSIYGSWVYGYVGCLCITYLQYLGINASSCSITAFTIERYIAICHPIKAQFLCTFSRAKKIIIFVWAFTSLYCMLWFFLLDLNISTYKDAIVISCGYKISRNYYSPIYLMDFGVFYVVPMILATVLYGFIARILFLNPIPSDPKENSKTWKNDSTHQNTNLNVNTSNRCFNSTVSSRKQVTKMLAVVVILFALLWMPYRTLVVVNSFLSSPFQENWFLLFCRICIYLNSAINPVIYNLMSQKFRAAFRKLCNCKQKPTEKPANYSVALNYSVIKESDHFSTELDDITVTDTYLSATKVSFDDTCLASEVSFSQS
Chain of Cytochrome P450 2C19 (Homo sapiens) (P33261 whole entry, looked up): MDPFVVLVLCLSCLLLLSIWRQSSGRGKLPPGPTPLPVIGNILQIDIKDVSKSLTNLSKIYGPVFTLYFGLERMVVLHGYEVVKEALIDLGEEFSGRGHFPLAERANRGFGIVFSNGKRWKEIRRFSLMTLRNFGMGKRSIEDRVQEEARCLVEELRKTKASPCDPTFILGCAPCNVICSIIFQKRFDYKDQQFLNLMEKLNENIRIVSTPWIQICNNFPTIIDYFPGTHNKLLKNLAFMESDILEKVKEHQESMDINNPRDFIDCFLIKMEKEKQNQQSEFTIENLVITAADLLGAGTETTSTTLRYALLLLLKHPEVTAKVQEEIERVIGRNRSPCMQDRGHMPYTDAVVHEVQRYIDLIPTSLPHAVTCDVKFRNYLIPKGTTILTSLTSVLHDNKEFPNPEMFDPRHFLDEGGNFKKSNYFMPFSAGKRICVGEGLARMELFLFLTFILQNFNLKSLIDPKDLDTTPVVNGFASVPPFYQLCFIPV
Chain of Nuclear receptor subfamily 1 group I member 2 (Homo sapiens) (O75469 whole entry, looked up): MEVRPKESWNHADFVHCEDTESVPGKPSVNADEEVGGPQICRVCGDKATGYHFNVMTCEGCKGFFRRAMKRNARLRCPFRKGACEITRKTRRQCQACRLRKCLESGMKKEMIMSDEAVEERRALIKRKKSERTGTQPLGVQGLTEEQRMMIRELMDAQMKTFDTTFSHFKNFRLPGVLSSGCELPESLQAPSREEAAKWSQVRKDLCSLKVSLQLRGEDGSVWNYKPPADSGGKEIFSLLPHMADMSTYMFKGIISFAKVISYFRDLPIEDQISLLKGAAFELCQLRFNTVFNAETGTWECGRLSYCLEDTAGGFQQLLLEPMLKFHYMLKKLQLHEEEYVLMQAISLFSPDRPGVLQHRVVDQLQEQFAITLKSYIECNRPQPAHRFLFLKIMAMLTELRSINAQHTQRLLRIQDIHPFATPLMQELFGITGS

SMILES	Potency [1]	Potency [2]	Potency [3]	Potency [4]	Potency [5]	Potency [6]	Potency [7]	Potency [8]	Potency [9]	Potency [10]	Potency [11]	Potency [12]	Potency [13]	Potency [14]	Potency [15]	Potency [16]	Potency [17]	Potency [18]	max activation [15]	Potency [19]
CC(C)(C)c1cc(/C=C2\SC(=N)NC2=O)cc(C(C)(C)C)c1O	61.1 µM (active)	inactive	inactive	inactive	inactive	inactive	48.6 µM (active)	inactive	54.5 µM (active)	39.9 µM (active)	20 µM (active)	1.78 µM (active)								
O=C1Nc2ccc(Cl)cc2[C@@](C#CC2CC2)(C(F)(F)F)O1	7.5 µM (active)		inactive	inactive	inactive	inactive			21.1 µM (active)	inactive	11 µM (active)	15.5 µM (active)	inactive	inactive	28.2 µM (active)					
CNC(=S)NN	8.63 µM (active)	inactive	inactive	inactive			12.2 µM (active)	61.1 µM (active)	19.3 µM (active)			39.9 µM (active)		inactive		13.7 µM (active)	inactive			
O=C(O)CC(=O)O	inactive	inactive	inactive	inactive	inactive	inactive	inactive	inactive	inactive	71.2 µM (active)	inactive	inactive	inactive	inactive			inactive	inactive		
CCCC(C)CCC(C)=O (stereo not given)	inactive	inactive	inactive	inactive	inactive	inactive	inactive	inactive			inactive	inactive	inactive	inactive		inactive	inactive	inactive		
C=CC(=O)OCCOCC(CC)(COCCOC(=O)C=C)COCCOC(=O)C=C	28.4 µM (active)	inactive	inactive	inactive			63.7 µM (active)	inactive	8.02 µM (active)		23.4 µM (active)	26.3 µM (active)	63.7 µM (active)			63.7 µM (active)	63.7 µM (active)	28.4 µM (active)		
Cc1ccc(CCn2c3c(c4cc(Cl)ccc42)CN(C)CC3)cn1	inactive	inactive	inactive	inactive	inactive	inactive		inactive		7.76 µM (active)	17.4 µM (active)	inactive	21.1 µM (active)			26.6 µM (active)		33.5 µM (active)		
Clc1ccc(C(c2ccccc2Cl)C(Cl)Cl)cc1 (stereo not given)	3.44 µM (active)	inactive	inactive	inactive	inactive	inactive	inactive	inactive				20 µM (active) and 9.77 µM (active)		inactive		inactive	inactive			
CC(O)C#CC(C)O (stereo not given)	inactive		inactive	inactive	inactive	inactive		inactive	27 µM (active)	35.2 µM (active)		inactive	inactive	inactive		inactive	inactive	24.1 µM (active)		
CC(C)=CC1CC(C)CCO1 (stereo not given)	inactive	inactive	inactive	inactive	inactive	inactive	inactive	inactive		inactive		inactive	inactive	inactive		inactive	inactive	inactive		
Oc1c(Br)cc(Br)c2cccnc12	2.66 µM (active)	inactive	inactive	inactive				inactive	23.7 µM (active)	inactive	inactive		inactive	inactive			inactive	29.8 µM (active)	-2.52%	1 µM (active)
CCN(CC)c1cccc(C)c1	inactive	inactive	inactive	inactive	inactive	inactive	inactive	inactive			inactive	inactive	inactive	inactive		inactive	inactive	inactive		
C[Si](C)O[Si](C)C	inactive	inactive	inactive	inactive			inactive	inactive	inactive	inactive	inactive	inactive	inactive			inactive	inactive	inactive		
CC1CNCC(C)O1 (stereo not given)	inactive	inactive	inactive	inactive			inactive	inactive		inactive	inactive	inactive	inactive	inactive		inactive				
CN1[C@@H]2CC[C@H]1CC(OC(=O)C(CO)c1ccccc1)C2 (stereo not given in full)	inactive	inactive	inactive	inactive			inactive	inactive	inactive				61.1 µM (active)	inactive		inactive	inactive		-0.936%	

Source: PubChem BioAssay (Tox21)
